Cruzain inh noDet = cruzain (T. cruzi) inhibition without detergent; P25779; purified cruzain, Z-FR-AMC fluorescence, no detergent; Potency, µM, hits mostly inhibitors; hit rate 2.3% among 200,000; AID 1476; also: nearly all actives have a fitted effect of over 40% in size
Target sequence (P25779 123-467 limits assumed): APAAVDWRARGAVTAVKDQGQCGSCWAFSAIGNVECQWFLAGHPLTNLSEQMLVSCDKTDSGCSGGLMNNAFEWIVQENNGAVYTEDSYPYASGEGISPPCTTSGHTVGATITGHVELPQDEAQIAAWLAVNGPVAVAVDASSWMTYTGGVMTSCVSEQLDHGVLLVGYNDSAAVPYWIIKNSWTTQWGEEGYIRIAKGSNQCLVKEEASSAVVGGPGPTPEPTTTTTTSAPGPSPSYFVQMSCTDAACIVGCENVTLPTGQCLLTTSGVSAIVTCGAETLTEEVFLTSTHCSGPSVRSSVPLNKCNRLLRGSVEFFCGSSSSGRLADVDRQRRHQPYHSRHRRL
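Detergent-free condition (0.00005% Triton X-100) in acetate buffer pH 5.5 with DTT. 1.5 nM enzyme and compound were pre-mixed 15 min, then 2 uM Z-FR-AMC substrate added; reaction progress from fluorescence change between first and third reads (60 s).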
Cruzain Triton = inhibitors of Trypanosoma cruzi cruzain with detergent; P25779; purified cruzain, Z-FR-AMC fluorescence, 0.01% Triton; Potency, µM, hits mostly inhibitors; hit rate 0.43% among 200,000; AID 1478; also: nearly all actives have a fitted effect of over 40% in size
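Purified cruzain (1.5 nM final) was preincubated with compounds for 15 min at room temperature in 100 mM sodium acetate pH 5.5, 5 mM DTT, 0.01% Triton X-100. Reaction started with 2 uM Z-FR-AMC; AMC fluorescence change over 60 s gave activity.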
Numbers stand for hits; - = inactive; ? = inconclusive. An excerpt weighted towards active compounds, which were near 2.6% of everything screened. Calls follow the shape of the dose curve; as a rule, active = well fitted curve in the direction sought with a large enough effect; inconclusive = small, poorly fitted or top-dose-only effect, or another doubt; inactive = no such curve, though single readings can be large; an effect the other way counts as inactive or inconclusive.

SMILES	Cruzain inh noDet	Cruzain Triton
O=C(CN1C(=O)S/C(=C\C=C\c2ccccc2)C1=O)Nc1ccc(O)cc1	-	-
O=C(CSc1nnc(-c2ccc(Cl)cc2)o1)N1CCN(c2ccccc2)CC1	15.8µM	-
Cc1ccc(C2C(C#N)=C(N)Oc3n[nH]c(-c4cccs4)c32)cc1 (stereo not drawn)	32µM	-
CCOC(=O)c1c(NC(=S)Nc2ccc(Cl)cc2)sc(C)c1C	4µM	-
COCC(=O)N1CCC[C@@]2(CCN(C(=O)Nc3ccccc3)C2)C1	-	-
CC(C)/C(=N/[N+](C)(C)C)c1ccccc1	-	-
COc1cc(C(=O)N2CCc3c([nH]c4ccccc34)C2c2ccccc2)cc(OC)c1OC (stereo not drawn)	?	-
COc1cc(NC(=O)c2ccccc2)ccc1NC(=O)c1cc2ccccc2o1	-	-
CCOc1ccc(Br)cc1S(=O)(=O)Nc1ccc(C(=O)Nc2ccc(C)cc2)cc1	31.6µM	-
CCOC(=O)c1c(NC(=O)CS(=O)(=O)c2ccc(Cl)cc2)sc2c1CCCC2	-	-
CCC(=O)N1CCc2cc(Br)cc(S(=O)(=O)CCC(=O)NCc3cccc(OC)c3)c21	-	-
CCc1ccc2c(c1)-c1ccccc1S(=O)(=O)N2CC(=O)N1CCC(C)CC1	-	-
CCOc1cc(/C=N/NC(=O)c2cc(C)[nH]n2)ccc1OC(=O)c1ccc([N+](=O)[O-])cc1	-	-
Cc1cccc(CN2C(=O)N/C(=C/c3cc(C)n(-c4ccccn4)c3C)C2=O)c1	25.1µM	-
CCCCCCN(C(=O)CCCCCN1C(=O)NC(c2ccc(-c3ccccc3)cc2)C(C(=O)OCc2ccccc2)=C1C)C(C(=O)NCCCC)c1ccc(O)cc1 (stereo not drawn)	6.3µM	-
COc1cccc(-n2c(SCC(=O)Nc3c(C)cc(C)cc3C)nc3c([nH]c4ccccc43)c2=O)c1	-	-
Cc1ccccc1Nc1nc(Nc2ccccc2C)nc(SC2=NCCS2)n1	?	-
COc1ccc(N2C(=O)CS(=O)(=O)C23C(=O)N(Cc2cccc(F)c2)c2ccccc23)cc1OC (stereo not drawn)	-	-
O=S(=O)(Nc1nc2ccccc2nc1Nc1ccc(N2CCOCC2)cc1)c1cc(Cl)ccc1Cl	20µM	-
O=C(COC(=O)C(Cc1c[nH]c2ccccc12)NC(=O)c1ccc(Cl)cc1)c1ccc(Cl)cc1 (stereo not drawn)	?	-
Cc1ccc(S(=O)(=O)NC2c3cccc4cccc(c34)C2Sc2nncn2C)cc1 (stereo not drawn)	-	-
Cc1cc(/C=C2/NC(=O)N(Cc3ccccc3F)C2=O)c(C)n1C	25.1µM	-
O=C(CSc1ccccc1)N1CCc2c([nH]c3ccccc23)C1c1ccc(F)cc1 (stereo not drawn)	?	-
O=C(N/N=C/c1cccs1)c1n[nH]c2c1CCC2	-	-
Oc1ccc(Nc2nc(-c3cccs3)cs2)cc1	-	-
SMILES	Cruzain inh noDet	Cruzain Triton
Cc1ccc(S(=O)(=O)CCC(=O)OCC(=O)Nc2ncc(Cl)cc2Cl)cc1	-	-
COc1cccc(C(=O)N2CCc3c([nH]c4ccccc34)C2c2ccc(SC)cc2)c1 (stereo not drawn)	-	-
O=C(COC(=O)CNC(=O)c1sc2ccccc2c1Cl)Nc1c(Cl)cc(Cl)cc1Cl	?	25.1µM
O=C(O)c1cc2c(ccc3ccccc32)oc1=O	10µM	?
Cc1ccc(C)c(NC(=O)CSc2ncc(S(=O)(=O)c3ccc(C)c(Cl)c3)c(=O)[nH]2)c1	-	-
CCC(=O)Nc1nonc1-c1nc2ccccc2n1Cc1ccccc1	-	-
COc1cccc(/C=C(\C#N)c2nc3ccc(C)cc3[nH]2)c1	?	-
COCCn1c(SCC(=O)c2ccccc2)nc2cc(C(=O)NC3CCCC3)ccc2c1=O	-	-
O=C(CSc1nc(-c2ccccc2F)nc2nc[nH]c12)Nc1c(Cl)cc(Cl)cc1Cl	6.3µM	-
O=S(=O)(Cl)c1ccccc1	-	-
CC(=O)c1ccc(-c2ccc(-c3cc(=O)oc4c(C(C)C)ccc(C)c34)cc2)cc1	8.91µM	-
COc1ccc(Cl)cc1NC(=O)Cn1ccn(-c2cc(C)cc(C)c2)c(=O)c1=O	-	-
COc1ccc(NC(=O)c2c(NC(=O)C(F)(F)F)sc3c2CCCCC3)cc1	-	-
Cc1ccc(NC(=O)Cn2c(-c3nonc3N)nc3ccccc32)cc1Cl	7.9µM	-
O=C(COC(=O)/C=C/c1nc2ccccc2s1)Nc1cccc2ccccc12	6.31µM	-
COc1cccc(/C=N/NC(N)=S)c1OCc1cccc(Cl)c1	5µM	-

Source: PubChem BioAssay
